# Compound activity deposited in PubChem BioAssay by Broad Institute.
# An excerpt weighted towards active compounds, which were near 4% of everything screened.
# EWS-Fli inh: EWS/Fli-driven NR0B1 reporter inhibitors, primary screen, A673 cells, NR0B1 luciferase, luminescence, MLPCN library; viability-normalised; 350,000 compounds, 0.67% hits; inhibition, % at 12.6 µM;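 active = mean inhibition of at least 50% after viability correction, with every replicate also passing that limit; inconclusive = mean reaches 50% but only one of two replicates passes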;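 also: firefly luciferase signal divided by Alamar Blue viability fluorescence both relative to DMSO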
# Wnt bcat act: Wnt/beta-catenin pathway activators, primary screen, cell-based, plate reader, single point; Wnt/beta-catenin reporter cell assay, activator; activation, % at 9.35 µM; 300,000 compounds, 1.2% hits; AID 743398, 2014; in the data active = activation above about 30%, passing the limit was not always enough; inconclusive = no clear call, values can overlap the other calls;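 also: 0% = neutral control wells and 100% = positive control wells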
# MITF act: activators of MITF-driven TRPM1 promoter reporter, primary screen, cell-based, SK-MEL-5, luciferase, single point; SK-MEL-5 TRPM1-promoter luciferase, 24 h; % of positive control, neutral wells = 0; activation, % at 12.5 µM; 300,000 compounds, 0.75% hits; AID 588334, 2011;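 active = mean activation of at least 80% with every replicate also reaching 80%; inconclusive = mean reaches 80% but some replicate falls short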;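 also: 0% = neutral control wells and 100% = parthenolide positive control wells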
# PAX8 reporter: inhibitors of PAX8-driven TPO luciferase reporter, primary screen, RMG-I cells, single concentration | inhibition, % at 12.6 µM | SteadyGlo, 24 h | 360,000 compounds, 1.2% hits;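 active = mean replicate inhibition at least 60% with every replicate also reaching 60%; inconclusive = only one of the two criteria is met; inactive = mean below 60% and not all replicates reaching 60%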;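 also: luciferase light reporting Pax8 driven TPO promoter activity; plate controls were median of neutral control wells for no effect and mitoxantrone controls for full effect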
# TRPM1 prom inh: inhibitors of MITF-dependent TRPM1 promoter reporter, primary screen, cell-based, SK-MEL-5, single point, luciferase. inhibition, % at 12.5 µM. 330,000 compounds, 0.83% hits. SK-MEL-5 TRPM1 promoter luciferase, 24 h. AID 488899, 2010;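 active = mean inhibition across replicates of 60% or more, whatever share of single replicates reaches that level; inconclusive = some that reach 60%, reason not given; inactive = mean inhibition across replicates below 60%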
# esBAF inh: Bmi1 luciferase reporter increase in mESCs, primary screen, esBAF inhibitor project, mouse ES cells, Bmi1 luciferase knock-in, single point | 350,000 compounds, 2% hits | reporter increase, % at 12.5 µM | 24 h; 100% = twice the neutral-well signal; in the data active = activation above about 40%; inconclusive = no clear call, values can overlap the other calls;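 also: 0% = median of the plate's neutral control wells and 100% = double that signal; a rise in the Bmi1 reporter signal indicates esBAF inhibition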
# An asterisk follows results filed as active; ? = inconclusive; / = no result given.
SMILES,EWS-Fli inh,Wnt bcat act,MITF act,PAX8 reporter,TRPM1 prom inh,esBAF inh
CCCn1cnc2cc(NC(=O)c3cccs3)ccc21,-44.9,31.7*,94.3*,-65.1,-93.8,55.1*
Cc1ccc(NC(=O)Cc2cc(C(=O)O)c3ccccc3n2)c(C)c1,12.8,-0.6,-7.6,69.5*,6.9,/
O=C(C1CCC1)N1CC2(C1)[C@@H](c1ccccc1)[C@H](CO)N2C(=O)CC1CC1,3.5,/,/,/,/,/
O=C(Nc1nccs1)c1ccc(COc2ccc(F)cc2)o1,/,24.0,50.5,/,-45.3,60.5*
Cn1cnnc1SCC(=O)Nc1ccc2nc(SCc3ccccc3F)sc2c1,-96.8,24.8,106.0*,/,-104.8,64.3*
C=C1C(=O)OC2CC1C(OC(C)=O)CC(C)=CCCC(C)=CCCC2(C)O (stereo not drawn),38.4,-0.8,/,/,/,37.4
O=C(COC(=O)COc1ccc2c(c1)CCC2)Nc1ccccc1,-28.6,-0.2,30.2,-36.1,-31.1,42.0*
N/C(=N\OC(=O)c1ccccc1)c1ccncc1,-94.6,-0.4,0.6,-141.9,-3.9,-2.5
Cc1ccc(-c2nc(NC(=O)c3nn(C)cc3[N+](=O)[O-])sc2C)cc1,58.3*,-1.4,-84.8,/,85.4*,-83.5
COc1ccc(-c2cnc3c(NC=O)cc(-c4cccc(NS(C)(=O)=O)c4)cn23)cc1OC,48.0,1.2,/,111.6*,/,-61.7
COc1ccc(-c2ccc3c(c2)O/C(=C\c2ccsc2)C3=O)cn1,-61.6,11.4,73.0,-58.5,-58.6,45.4*
O=C(Nc1nc2ccc(F)cc2s1)c1ccc([N+](=O)[O-])o1,-94.1,70.5*,/,16.8,/,88.5*
O=C(CN1C(=O)CCC1=O)Nc1nc(-c2nc3ccccc3s2)cs1,-84.0,9.8,92.0*,-131.2,-87.0,39.5
Cc1ccc(/C=C/C(=O)N2CCN(S(=O)(=O)c3ccc(C)c(C)c3)CC2)o1,/,2.6,0.1,11.4,0.9,-1.9
CN(C)c1cc[n+](CC(=O)Nc2ccc(Oc3ccccc3)cc2)cc1,17.7,-2.9,-20.1,88.6*,24.6,/
COc1ccc(CNC(=O)C[C@H]2CC[C@H](NC(=O)c3ccc4c(c3)OCO4)[C@H](CO)O2)cc1,1.1,/,/,6.0,/,-2.9
CCCNC(=O)N1CC2(CCN(C(=O)C3CCCCC3)CC2)c2c([nH]c3cc(OC)ccc23)[C@H]1CO,3.4,/,/,/,/,/
Cc1nnc(N/N=C/c2ccc([N+](=O)[O-])cc2)n1N,3.2,1.0,-6.6,-13.3,8.1,-4.9
COc1ccccc1C(=O)O/N=C(\N)c1ccccc1Cl,-49.0,70.4*,41.2,-179.0,-33.4,/
COc1ccc(C(=O)C2CCN(C(=O)c3ccc(C)cc3)CC2)cc1,/,-3.5,-25.6,4.9,24.7,5.5
Cc1ccc(S(=O)(=O)NCc2cn3c(C)csc3n2)cc1,/,/,15.7,/,-13.1,2.9
CCCC#Cc1ccc2c(c1)O[C@H](CN(C)C(=O)C1CC1)[C@@H](C)CN([C@@H](C)CO)S2(=O)=O,15.1,/,/,/,/,5.2
C#CCCC(=O)c1ccccc1/C=[N+](\[O-])c1ccccc1,-3.0,4.0,-11.8,44.2,14.1,15.8
C[C@H](CO)N1C[C@H](C)[C@H](CN(C)CC2CCOCC2)Oc2ncc(C3=CCCCC3)cc2C1=O,4.7,/,/,18.4,/,1.5
CC=Cc1ccc2n(c1=O)C[C@H]1[C@H](CO)[C@@H](C(=O)NCC3CC3)[C@@H]2N1C(=O)C1CC1 (mixture of isomers),-3.5,/,/,-0.9,/,-5.1
SMILES,EWS-Fli inh,Wnt bcat act,MITF act,PAX8 reporter,TRPM1 prom inh,esBAF inh
COc1ccccc1C1=NNC(=Nc2cccc(S(=O)(=O)N(C)C)c2)SC1,40.8,-7.5,4.7,84.1*,0.6,8.2
CCCN1[C@@H]2Cn3c(ccc(-c4ccccc4)c3=O)[C@H]1[C@@H](C(=O)N1CCCCC1)[C@@H]2CO,-10.0,/,/,/,/,0.9
COc1ccc(C#Cc2ccc3c(c2)[C@@H]2[C@@H](CCN2C(=O)c2ccccc2F)[C@H](CO)N3)cc1,-9.8,/,/,-17.2,/,-1.2
O=c1[nH]c(NC2CCN(S(=O)(=O)c3ccccc3C(F)(F)F)CC2)nc2c1CCCC2,15.3,0.7,-71.2,18.6,70.8*,4.5
N#C/C(=N\Nc1ccccc1F)C(=N)N1CCCCC1,/,28.2,85.2*,-188.7,-83.9,/
Cc1ccc(-c2cnc3c(c2)C(=O)N([C@@H](C)CO)C[C@@H](C)[C@@H](CN(C)S(C)(=O)=O)O3)cc1,1.6,/,/,2.6,/,-7.9
Cc1cc(C(=O)Nc2sc3c(c2C#N)CCC(C)C3)cs1 (stereo not drawn),/,29.6,67.8,/,-65.5,51.6*
COc1ccc(NC(=O)N(C)C[C@@H]2Oc3cc(C#CCC(C)C)ccc3S(=O)(=O)N([C@@H](C)CO)C[C@@H]2C)cc1,2.3,/,/,65.1*,/,9.6
O=C(C[C@@H]1CC[C@@H]2[C@H](COC[C@H](O)CN2S(=O)(=O)c2ccccc2Cl)O1)N1CCC(Cc2ccccc2)CC1,10.6,/,/,78.5*,/,6.1
CO[C@H]1CN(C)C(=O)c2cc(NC(=O)C3CC3)ccc2OC[C@H](C)N(CC2CCOCC2)C[C@@H]1C,5.1,/,/,-9.8,/,0.4
Cc1cccc(C(=O)Nc2sc3c(c2C#N)CCCCC3)c1,/,/,89.3*,/,-88.2,-0.9
Fc1cccc(Cc2c(-c3ccco3)nc3c4ccccc4ccn23)c1,-107.3,16.2,/,-104.6,/,72.2*
COc1ccc(S(=O)(=O)N(C)C[C@H]2OCCCC[C@@H](C)Oc3ccc(NC(=O)CCCN(C)C)cc3C(=O)N([C@@H](C)CO)C[C@@H]2C)cc1,-7.8,/,/,-5.0,/,-0.4
CN(C)C(=O)CSc1ncnc2scc(-c3ccccc3)c12,4.3,0.3,-3.9,6.7,6.0,/
CC(Cc1cccs1)NC(=O)Nc1ccc(Cl)cc1 (stereo not drawn),/,57.7*,50.7,-132.5,-50.5,/
COC(=O)C[C@H]1CC[C@@H]2[C@H](COc3ccc(NC(=O)Nc4cccc(C)c4)cc3C(=O)N2C)O1,-27.8,/,/,11.3,/,10.7
C[C@@H](NC(=O)[C@@H]1[C@@H](CO)[C@@H]2Cn3c(cccc3=O)[C@H]1N2C(=O)C1CCCC1)c1ccccc1,1.9,/,/,/,/,2.1
COc1cccc(-c2nn3c(-c4ccco4)nnc3s2)c1,/,/,/,/,-33.8,32.6
